# Assay results reported in ChEMBL document CHEMBL3988442, “University of Dundee, Small-Polar-MMV Screening Library” (2021).
# Screen size: about 48,000 compounds; about 13,000 (27%) showed an effect of 50% or more. The list shows a part of the results.
# Tested on: Wolbachia pipientis
# Experiment: Anti-Wolbachia Cell-Based Screen
# Format: functional
# Design: scale not given: in the data most compounds retested in dose-response had high values
# Conditions: 5 µM
row,Compound,Percent Effect
1,CC(C)N1CCN(S(=O)(=O)c2ncn(C)c2Cl)CC1,22.53%
2,CC(=O)N[C@@H]1CN(C(=O)c2cc3ccccc3[nH]2)C[C@H]1c1ccc(C)o1,5.04%
3,Cc1cc2nc(CO[C@H]3CN(C(=O)C4CC4)C[C@H]3F)[nH]c2cc1C,14.86%
4,CC(C)c1ccc(CNC(C)c2ccc(S(C)(=O)=O)cc2)cc1 (stereo not given),0.134%
5,CC(C)OCCOCc1cccc(NC(=O)NCc2cnn(C)c2)c1,2.629%
6,Cc1cnn(CC2CCCCN2C(=O)c2ccnc(N(C)C)c2)c1 (stereo not given),-6.114%
7,Cn1ncc2c(NCCOCc3ccccc3)nc(C3CCCC3)nc21,18.15%
8,O=C(O)C(F)(F)F.O=C([C@H]1CC[C@@H]2[C@@H](CCN2C2CCCCC2)O1)N1CCOCC1,120.9%
9,Cc1noc(C)c1-c1n[nH]c2c1CN(S(=O)(=O)c1cccnc1)CC2,2.189%
10,Cc1ccc(CN2CCC3(CC(C(=O)NCC4CC4)=NO3)C2)cc1C (stereo not given),21.96%
11,COc1cc(CN(C)C(=O)NCCC(=O)NC2CCCC2)ccc1SC,-22.89%
12,CCCN(C(=O)CN1CCN(CCO)CC1)C1=CCCCC1,10.87%
13,CCc1ccc(OCC(O)CN2CCC(O)CC2)cc1 (stereo not given),11.05%
14,N#Cc1cccc(CN2CCn3cc(CNC(=O)C4CCC4)nc3C2)c1,-7.661%
15,O=C(Cc1cccs1)NCCNc1nccc(C(F)(F)F)n1,-1.179%
16,CC(C)CS(=O)(=O)N1C[C@H]2C[C@H](C(=O)N(C)C)[C@@H](C1)O2,117.8%
17,CCC(C)(C)C(=O)N1CCN(C2=NCC(C)S2)CC1 (stereo not given),-0.6002%
18,CN(CCN1CCCC1=O)CC(c1cccs1)N1CCOCC1 (stereo not given),-4.192%
19,Cc1nc(C)n(CC2CCCN2Cc2nc(C3CC3)no2)n1 (stereo not given),2.651%
20,Cc1nccn1C1CCCN(C(=O)c2ccc3nnc(C)n3c2)C1 (stereo not given),98.33%
21,Cc1ccc(F)cc1S(=O)(=O)NCc1cccc(CS(C)(=O)=O)c1,-14.38%
22,CN(C)Cc1nnc(C2CCCN(c3ncccc3F)C2)n1C (stereo not given),-23.88%
23,CC(=O)c1cccc(OCCCC(=O)N(C)Cc2cscn2)c1,4.484%
24,Cc1nc2sccn2c1C(=O)N1CCn2nc(C(=O)NC3CC3)cc2C1,8.039%
25,O=C(OCc1ccccc1)c1cccc(NC(=O)C2COCCO2)c1 (stereo not given),-10.37%

row,Compound,Percent Effect
1,Cc1nc(CCNC(=O)c2cc(C(C)C)nn2C)sc1C,143.4%
2,COCC1c2nnn(CC3CC3)c2CCN1C(=O)c1cnccn1 (stereo not given),-15.7%
3,CCC(NC(=O)c1nn(C)cc1C(=O)O)c1ccccc1 (stereo not given),82.78%
4,CC(C)n1c(=O)c2ccccc2n(CCN(C)C)c1=O.Cl,91.55%
5,O=C(N1CCC(OCc2ccccn2)CC1)C1(c2ccc(F)cc2)CC1,-10.1%
6,CC1=N[C@@]2(CC[C@@H]3CN(CC(=O)N(C)C)C[C@@H]32)C(=O)N1CC(C)C.O=C(O)C(F)(F)F,6.41%
7,CCS(=O)(=O)N1C[C@H]2CN(CC3CC3)C(=O)[C@H]2C1,114.7%
8,CCCOc1ccc(CNC(=O)N2CCC(C(N)=O)C2)cc1 (stereo not given),0.5279%
9,CC(C)(C)c1nnc2n1C(C(=O)N1CCCC1)CC2 (stereo not given),107.6%
10,CCc1ncc(CN2CCCN(CC3CC3)C(C(C)C)C2)cn1 (stereo not given),-1.309%
11,CN(C)C(=O)COC[C@@]12CCC[C@@H]1CN(C1CCC1)C2.O=C(O)C(F)(F)F,4.654%
12,CN1[C@@H](C(=O)NCC2CC2)C[C@H]2CN(Cc3cccc(C#N)c3)C[C@H]21.O=C(O)C(F)(F)F.O=C(O)C(F)(F)F,99.16%
13,Cn1cc(CN(CC2(O)CNCCOC2)C2CCCCC2)cn1 (stereo not given),106.6%
14,O=C(C1CC(F)(F)C1)N1C[C@@H]2CN(CC3CC3)CCO[C@@H]2C1.O=C(O)C(F)(F)F,110.9%
15,CCN(C)C(=O)c1ccc(N(C)Cc2cc(-c3ccncc3)no2)nc1,-25.61%
16,O=C(O)C(F)(F)F.O=C(c1ccoc1)N1CCO[C@]2(CCC[C@@H]2COCc2cccnc2)C1,-7.34%
17,CC(C)Cc1nc(CN2CCC(N3CCN(C)C3=O)CC2)no1,-0.1019%
18,CCn1cc(CN2CCCN(C(=O)C3(C#N)CCCCC3)CC2)cn1,-13.94%
19,CC(C)N1CC(C(=O)N2CCC(Oc3ccccc3Cl)CC2)CC1=O (stereo not given),-11.86%
20,Cl.O=C(Nc1cc(C(F)(F)F)c[nH]c1=O)C1CCCCN1 (stereo not given),99.37%
21,CCN(CC)C1CCN(c2nccc(C3CCCC3)n2)C1 (stereo not given),2.281%
22,Cc1ccc(-c2noc(CN3CCC(N4CCNC4=O)CC3)n2)cc1,76.33%
23,CC(C(=O)N1CCC(Nc2cccnn2)CC1)n1ccnc1 (stereo not given),3.754%
24,COC(=O)C(C)(C)NC(=O)C1CC(=O)N(CC(F)(F)F)C1 (stereo not given),83.67%
25,O=C(CCSc1ccccc1)NS(=O)(=O)c1ccc2c(c1)OCCO2,13.89%

row,Compound,Percent Effect
1,Cc1noc(C)c1CN1CCn2cc(CN3CCCC3)nc2C1.O=C(O)C(F)(F)F.O=C(O)C(F)(F)F,117.4%
2,COc1ccc(NC(=O)N(C)Cc2ccc(Br)o2)cn1,12.08%
3,CC(c1ccccc1)N(C)C(=O)CN1CCCc2cc(F)cc(F)c21 (stereo not given),-34.4%
4,Cc1cc(CN2CCCC2)cc(Oc2ccc(C(F)(F)F)cn2)c1,9.077%
5,OC(CN1CCCc2cc(OC(F)F)ccc21)Cn1cccn1 (stereo not given),-16.69%
6,O=c1cc(Cn2cncn2)nc2n1CCCN(CC1CCOCC1)C2,-15.84%
7,Cc1ccc2c(c1)OC1(NC2=O)C(=O)N(C)c2ccccc21 (stereo not given),2.541%
8,CC(C)c1nsc(NC2CC(=O)N(C(C)(C)C)C2)n1 (stereo not given),1.592%
9,CCS(=O)(=O)N1C[C@H]2CN(Cc3cccnc3)C(=O)[C@H]2C1.O=C(O)C(F)(F)F,-7.035%
10,CN(C)CCO[C@H]1CN(CC2CC2)[C@@H]2CCCO[C@H]12.O=C(O)C(F)(F)F.O=C(O)C(F)(F)F,109%
11,COc1ccc(Cl)cc1CS(=O)(=O)Cc1nc(C2CC2)no1,17.46%
12,CCN1CC2(CC1=O)CN(C(=O)C(C)C)CCN(S(=O)(=O)CC)C2 (stereo not given),12.11%
13,CCC(CO)N(Cc1ccc(C(=O)O)cc1)Cc1ccsc1 (stereo not given),4.353%
14,CC1(C)[C@H](Cc2cc(CO)on2)C[C@@H]1NCc1ccc(CO)o1,-1.541%
15,CC(=O)N1CCN([C@@H]2CCC[C@@H](N(C)C(=O)C3CC3)[C@H]2O)CC1,98.54%
16,CCc1ncc(C(=O)N2CCN(Cc3ncccc3C)CC2)cn1,86.86%
17,Cn1cccc1C(=O)N1CCC2(CCCN(CC3CC3)C2=O)C1 (stereo not given),2.832%
18,CNS(=O)(=O)CCNCC1(O)CCCN(CCC2CCCCC2)C1=O (stereo not given),1.698%
19,C[S+]([O-])c1nncn1CC(=O)c1ccc2c(c1)CCC2 (stereo not given),-5.964%
20,Cc1nc(COC[C@@H]2CCC[C@@]23CNCCO3)cs1.Cl.Cl,-7.746%
21,COCc1ncn2c1CN(C(=O)c1ccc3ccccc3n1)CC2.O=C(O)C(F)(F)F,86.38%
22,Cn1cc(C(=O)N2CCCN(c3cccnn3)CC2)c2ccccc21,-6.467%
23,COc1cc(CN(C)C(=O)NCC(=O)NC(C)C)ccc1SC,-30.2%
24,CC(C)N1C[C@@H](F)[C@@H](OCc2nc3ncccc3[nH]2)C1,-12.53%
25,NC(=O)c1cnc(NC2CCN(C(=O)C3CC3)CC2)c(Cl)c1,4.189%

row,Compound,Percent Effect
1,CC(C)C(=O)N1CCc2nc(C(=O)Nc3cccnc3)sc2CC1,0.3042%
2,Fc1cccc(N2CCOC3(CCCN(c4nncs4)C3)C2)c1 (stereo not given),-6.078%
3,COCCN1C(=O)[C@]2(CC[C@@H]3CN(C(=O)NCC(C)C)C[C@@H]32)N=C1C,-10.16%
4,CCCN(C(=O)c1ccccn1)c1nc2c(s1)CCc1c-2cnn1C,-6.785%
5,c1cncc(-c2ccc3c(c2)CCC32CCNCC2)c1,-33.05%
6,CC(=O)N1CCN([C@@H]2CC[C@@H](N(C)C(=O)C3CCCCC3)[C@H]2O)CC1,97.43%
7,N[C@@H]1c2ccccc2C2(CCN(C(=O)c3ccc(=O)[nH]c3)CC2)[C@H]1O,2.656%
8,CC(C)COCC1CN(C(=O)c2cscn2)Cc2ncn(C)c21.O=C(O)C(F)(F)F (stereo not given),123.8%
9,CCCn1ncc(C2CC(=O)NCc3nc4sc(C)cn4c32)c1C (stereo not given),0.1811%
10,Cc1nn(C)cc1C(=O)N1CCCC(c2nccn2Cc2cscn2)C1 (stereo not given),27.14%
11,COc1cccc(F)c1-c1nc2c([nH]1)c(C1CC1)nn2C,3.42%
12,CN1CCN(C2COC3(CCN(c4ccc(C#N)cc4)CC3)C2)CC1.O=C(O)C(F)(F)F (stereo not given),99.27%
13,CN(C)C(=O)Cc1ccccc1NCc1cccc2cccnc12,-12.16%
14,O=C(NC[C@H]1OC[C@@H](NC2CCOCC2)[C@@H]1O)c1cccs1,-3.226%
15,Cc1cccc(OCCCNC(=O)Cn2ccc(C)cc2=O)c1,90.13%
16,CCOCC1CN(Cc2ccc3c(c2)OCO3)Cc2nccn2C1 (stereo not given),77.74%
17,O=C1CC[C@H]2CN(C3CCOCC3)CC[C@H]2N1CCC1=CCCCC1,14.62%
18,COCCC1(C(=O)NCCc2nncn2C2CC2)CCC1,-3.297%
19,CC(=O)N1CCC2(CCCN(Cc3ccc(Cl)c(C(F)(F)F)c3)C2)C1 (stereo not given),5.734%
20,CNC(=O)C1(c2cnccn2)CCCN1C(=O)c1ccccc1F (stereo not given),99.27%
21,COCC1N(C(=O)N2CCOCC2)[C@H]2CC[C@]1(O)CC2 (stereo not given in full),110.4%
22,CN(C)C1COC2(CCN(C(=O)c3cccnc3)CC2)C1 (stereo not given),-11.3%
23,CCOC(=O)CC(NC(=O)c1cn(Cc2ccccc2F)nn1)C(C)C (stereo not given),0.973%
24,CS(=O)(=O)CCC(=O)N1CCC2(CCCN(C3CCOCC3)C2=O)C1 (stereo not given),-5.583%
25,Cc1cc(C(=O)NCc2ccccn2)no1,0.7911%
